Bioassay records deposited in PubChem by National Center for Advancing Translational Sciences (NCATS).
An excerpt weighted towards active compounds, which were near 3.2% of everything screened.
Tau fluor counter: counter-screen for tau fibril formation inhibitors. tau K18 P301L Alexa594 fluorescence, heparin fibrillization. Potency, µM (titrated, usually from 57.7 µM), without a hit: top-dose activity change, negative = decrease. 280,000 compounds, 0.93% hits. AID 1463; also: potency is read from the fitted curve at half-maximal effect; % is scaled to controls: 0 for no effect and ±100 for the full control effect; nearly all actives have a fitted effect of over 55% in size
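Human K18 P301L tau (15 uM unlabeled plus 0.24 uM Alexa 594-labeled, final) in 100 mM sodium acetate pH 7 was mixed with compound and 20 uM heparin and incubated 6 hr at 37 C.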
KDM4E inh: blocks human JMJD2E demethylase activity; B2RXH2; JMJD2E catalytic domain, FDH-coupled NADH fluorescence (FDH is formaldehyde dehydrogenase); Potency, µM (titrated, usually from 57.1 µM), without a hit: at the top dose activity change, negative = inhibition, actives largely listed as inhibitors; 230,000 compounds, 1.6% hits; AID 2147; active = well fitted inhibition curve with a large enough effect, not every such curve was filed as active; inconclusive = small, poorly fitted or top-dose-only effect, or another doubt; inactive = no such curve, though single readings can be large or run the other way;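 also: potency is read from the fitted curve at half-maximal effect; 0% = wells with enzyme and -100% = buffer wells without enzyme; nearly all actives have a fitted effect of over 50% in size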
Target sequence (B2RXH2 1-337 limits assumed): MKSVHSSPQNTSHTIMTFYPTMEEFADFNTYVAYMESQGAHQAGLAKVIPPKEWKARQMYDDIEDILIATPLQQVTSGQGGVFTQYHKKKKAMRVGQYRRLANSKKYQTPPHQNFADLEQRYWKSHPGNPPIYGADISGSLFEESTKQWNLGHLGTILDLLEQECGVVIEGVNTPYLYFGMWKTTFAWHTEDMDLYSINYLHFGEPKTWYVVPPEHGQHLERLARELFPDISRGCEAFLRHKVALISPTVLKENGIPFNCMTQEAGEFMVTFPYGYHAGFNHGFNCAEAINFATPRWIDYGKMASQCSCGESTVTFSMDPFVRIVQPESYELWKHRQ
Tau fibril FP: inhibitors of human tau fibril formation. P10636. K18 P301L tau heparin fibrillization, Alexa594 FP, 6 h. Potency, µM (series often up to 57.7 µM), without a hit: top-dose activity, negative = inhibition, hits mostly inhibitors. 280,000 compounds, 0.39% hits. AID 1468; also: potency is read from the fitted curve at half-maximal effect; % is scaled to controls: 0 for no effect and ±100 for the full control effect; nearly all actives have a fitted effect of over 55% in size
Target sequence (P10636 561-689 P618L limits assumed): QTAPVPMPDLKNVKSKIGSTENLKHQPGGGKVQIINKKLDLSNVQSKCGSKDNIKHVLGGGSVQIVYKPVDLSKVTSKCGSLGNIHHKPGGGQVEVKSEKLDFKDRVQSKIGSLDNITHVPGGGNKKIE
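Heparin (20 uM) drove fibril formation of recombinant tau K18 P301L, 15 uM unlabeled with 0.24 uM Alexa 594 label, for 6 hr at 37 C in 100 mM sodium acetate pH 7. Fluorescence polarization (555/632 nm) read 1 hr after 30 uM ThT.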
CBFb-RUNX1 inh: blocks binding between human CBF-beta and RUNX1; 230,000 tested, under 10 active; Potency, µM (highest dose often 59.8 µM), for inactives: at the top dose activity, negative = inhibition, most hits filed as inhibitors; AlphaScreen CBFb-His/RUNX1-biotin binding, biochemical; AID 1477; Q01196+Q13951; also: % of control where 0% means no effect
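AlphaScreen binding: CBFb-His and RUNX1-biotin (30 nM each) preincubated 20 min, compound added for 15 min, then nickel and streptavidin beads for 90 min, all at room temperature. Disruption of the interaction by any mechanism counts as activity.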
Tau fibril ThT: blocks human tau fibril formation measured by thioflavin T; P10636; recombinant tau K18 P301L (four-repeat tau fragment), heparin-induced fibrillization, ThT fluorescence; Potency, µM (titrated, usually from 57.4 µM), for inactives: at the highest dose activity, negative = inhibition, hits mostly inhibitors; 270,000 compounds, 2.1% hits; also: potency is read from the fitted curve at half-maximal effect; % is scaled to controls: 0 for no effect and ±100 for the full control effect; nearly all actives have a fitted effect of over 55% in size
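Heparin-induced (20 uM) aggregation of recombinant human K18 P301L tau, 15 uM unlabeled with 0.24 uM labeled, pH 7 acetate buffer, 6 hr at 37 C with compound. Fibrils quantified by 30 uM ThT fluorescence after 1 hr ambient incubation.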
Lamin A splicing: LMNA splicing modulation; 200,000 compounds, 0.01% hits; AID 1487; Potency, µM (highest dose often 46.1 µM), for the others: top-dose ratio change, negative = inhibition, actives largely listed as inhibitors; HeLa LMNA splicing GFP/RFP minigene ratio, 48 h; active = well fitted inhibition curve with a large enough effect in the signal ratio, with a control signal flat, not every such curve was filed as active; inconclusive = small, poorly fitted or top-dose-only effect, or effect the other way, or a change in a side signal; the % refers to the signal ratio; also: potency is read from the fitted curve at half-maximal effect; % is scaled to controls: 0 for no effect and ±100 for the full control effect
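S3 HeLa cells stably expressing lamin A-EGFP splicing minigene plus DsRed2, 600 cells/well, 48 h compound exposure at 37C. Laser-scanning cytometry; analysed as GFP (500-530 nm)/RFP (575-640 nm) total intensity ratio; 0.5% DMSO vehicle.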
Starred values were filed as active, the others as inactive; ? = inconclusive; . = no result given; ! = not confirmed by another sample; [ ] = dose if it differs, or a comment. Unless noted, calls follow the shape of the dose curve; as a rule, active = well fitted curve in the direction sought with a large enough effect; inconclusive = small, poorly fitted or top-dose-only effect, or another doubt; inactive = no such curve, though single readings can be large; an effect the other way counts as inactive or inconclusive.

SMILES | Tau fluor counter | KDM4E inh | Tau fibril FP | CBFb-RUNX1 inh | Tau fibril ThT | Lamin A splicing
COCCCNC(=O)C1CCN(c2cc(C)nc3c(-c4ccc(Cl)cc4)c(C)nn23)CC1 | -18.6% | . | 1.6% | . | -8.3% | .
Cc1ccc(-c2cc(N)n(-c3ccccc3)n2)cc1 | -25.3% | 1.2% | 8.9% | -2.2% | ? | 6.8%
Oc1ccc(Br)cc1-c1nc2cnccn2c1NC1CCCCC1 | 14.1µM*[quencher] | ? | ? | -0.9% | ? | -2.9%
C[C@](N)(Cc1ccc(O)c(O)c1)C(=O)O | ? | 15.8µM*! | ? | 2.2% | ? | ?
COC(=O)NCC(c1cccnc1)N1CCN(c2ccc(F)cc2)CC1 (centres undefined) | -10.4% | . | 0.3% | . | -10.7% | ?
O=C(Oc1ccccc1F)c1nc(SCc2ccc(F)cc2)ncc1Cl | -25.4% | . | -15.5% | . | 20µM* | .
COc1cc(-c2nc(SCC(=O)Nc3ccc(C)cc3)c(-c3ccc(F)cc3)[nH]2)cc(OC)c1OC | 4.47µM*[quencher] | . | 1.2% | . | -16.9% | .
CCOC(=O)N1CCc2c(sc(NCc3cccs3)c2C(=O)Nc2cc(Cl)ccc2OC)C1 | ? | . | 2.6% | . | ? | -3.3%[46 µM]
Cc1cccc(N=C2NN=C(c3ccc4c(c3)OCCO4)CS2)c1 | ? | -4.1% | -11.9% | ? | 11.2µM* | ?
OC1C=C2CCN3Cc4cc5c(cc4C(C1O)C23)OCO5 (centres undefined) | -18.7% | 25.1µM* | -8.6% | 6.4% | -13.8% | .
O=S(=O)(NCc1csc(-c2ccccc2)n1)c1ccccc1 | -19.2% | . | 0.6% | . | -10.7% | .
COc1ccc(C(=O)NC(=S)Nc2cccc(Cl)c2N2CCOCC2)cc1[N+](=O)[O-] | ? | -4.0% | ? | 8.7% | -20.2% | -2.8%
COc1ccc(C(=O)c2sc(Nc3cccc(OC)c3)c(C(=O)Nc3cccc(C)c3C)c2N)cc1 | ? | -28.9% | -7.8% | -26.6% | 17.8µM* | 17.5%
CCOc1cc(-c2cc(-c3ccc(C)cc3)nc(N)c2C#N)ccc1O | ? | 3.5% | -15.4% | 2.8% | -10.6% | -12.8%
CN1C(=O)/C(=C2\SC(N3CCCCCC3)=NC2=O)c2ccccc21 | ? | 1.1% | 10.5% | -10.7% | 12.6µM* | -3.3%
COc1ccc(Br)cc1CNC(=O)CCc1cn(Cc2ccc(C)cc2)c2ccccc12 | -23.0% | . | -1.6% | . | -11.1% | .
COc1cccc(=O)c2c(C)n(-c3ccc(C(=O)O)cc3)c(C)c12 | -13.8% | ? | ? | ? | 15.8µM* | -9.6%[46 µM]
COc1ccc(S(=O)(=O)Nc2cc(Sc3ncn[nH]3)c(O)c3ccccc23)cc1 | ? | ? | 15.8µM* | -1.8% | 7.08µM* | ?
CCCCOC(=O)Cn1nnc2sc(-c3ccccc3)cc2c1=O | -21.3% | . | 2.3% | . | ? | .
CCn1c(SCC(=O)c2ccc(O)c(O)c2)nnc1-c1ccccc1 | -12.8% | 12.6µM* | -0.4% | -6.6% | ? | -22.4%
CCOC(=O)C(=O)N=Nc1c(O)[nH]c2ccccc12 | -2.4% | 5.3% | -1.4% | 0.8% | -15.9% | -7.4%
COc1cccc(CNc2ccc(S(N)(=O)=O)cc2)c1OC | -6.5% | 2.2% | -6.8% | 0.1% | -7.1% | ?
O=C(Nn1c(O)c(C=C2N=c3ccccc3=N2)sc1=S)c1ccc(Cl)cc1 | 7.94µM*[quencher] | -29.6% | ? | ? | 11.2µM* | -0.8%
O=C1CSC(=S)N1Cc1cccnc1 | -6.3% | -9.5% | -10.8% | -10.2% | 31.6µM* | ?
COc1ccc(-n2ncc(C(=O)N3CCN(C(=O)c4ccco4)CC3)c2C2CCN(C(=O)OC(C)(C)C)CC2)cc1 | 10.9% | . | -2.4% | . | 13.8% | 0.4%[46 µM]
SMILES | Tau fluor counter | KDM4E inh | Tau fibril FP | CBFb-RUNX1 inh | Tau fibril ThT | Lamin A splicing
CC1(OC(=O)C2CCCC2)C(=O)C=C2C=C(c3ccsc3)N(c3cccc(C#N)c3)C=C2C1=O (centres undefined) | 2.1%[11.6 µM] | ? | 0.3%[11.6 µM] | ? | 0.9%[11.5 µM] | 17.1%[9.22 µM]
Cc1ccccc1NC(=O)c1ccc(-c2ccc(Cl)cc2Cl)o1 | -21.9% | ? | -4.1% | 20.1% | ? | 8.3%
CN(C)c1ccc(C=Nc2ccc(N(C)C)cc2)cc1 | ? | 20µM* | 28.2µM* | -29.7% | 11.2µM* | -6.4%
Cc1ccc2nc(-c3ccccc3O)c(Nc3ccccc3C)n2c1 | -9.7% | . | -2.6% | . | -12.5% | .
COc1ccc(OC)c(C2=C/C(=C/c3ccccn3)C(=O)O2)c1 | -16.8% | 25.1µM* | 5.7% | ? | ? | 6.8%[46 µM]
COC(=O)c1cccc(Nc2cc(C)nc(-c3ccccc3O)n2)c1 | ? | 29.2% | 11.2µM* | 24.2% | ? | -4.8%
CC1=NN(c2ccccc2)C(=O)/C1=C\c1c(C)[nH]n(-c2ccccc2)c1=O | -17.6% | -5.0% | 0.4% | 4.9% | ? | 18.2%
CCOC(=O)c1c(C)[nH]c(C)c1S(=O)(=O)N1CCCC(C(=O)NCc2cccc(OC)c2)C1 (centres undefined) | -4.6% | . | 1.4% | . | 6.6% | .
COc1cc(/C=C/c2ccc(O)cc2)cc(OC)c1 | 15.8µM*[quencher] | ? | 2.4% | 9.5% | ? | ?
COc1cc(/C=C(\C#N)C(=O)c2c[nH]c3ccccc23)cc(OC)c1O | -8.0% | -11.6% | 8.7% | -4.1% | 15.8µM* | 1.3%[9.22 µM]
O=[N+]([O-])c1ccc(-c2csc(N/N=C/c3cccnc3)n2)cc1 | ? | -2.7% | 4.0% | -18.0% | 2.24µM* | 8.7%[46 µM]
CC1(C)OC2OC(C(=O)N/N=C/c3cc(Br)ccc3O)C3OC(C)(C)OC3C2O1 (centres undefined) | -11.7% | 28.2µM* | -0.7% | -10.8% | -6.0% | ?
COc1ccc(NC(=O)CSc2nc(-c3ccc(F)cc3)[nH]c2-c2ccc(C)cc2)cc1OC | 3.55µM*[quencher] | . | -15.1% | . | ? | .
CCCCC(Sc1nc2cc3c(cc2c(=O)n1CCCC(=O)NCc1ccc2c(c1)OCO2)OCO3)C(=O)OCC (centres undefined) | 7.3% | . | 2.9% | . | 7.6% | 15.1%[46 µM]
CSc1ccc(CNCc2c(C(=O)O)c(C)n(Cc3ccc(F)cc3Cl)c2C)cc1 | -20.9% | . | 8.7% | . | ? | .
Cc1noc(C)c1-c1ccc2ncnc(NCc3ccc4c(c3)OCO4)c2c1 | . | . | . | -9.6% | . | .
COc1ccc(NC(=O)CCS(=O)(=O)c2cc3c4c(c2)CCN4C(=O)CC3)cc1OC | -21.2% | . | 6.7% | . | -17.5% | .
CCCN1C(=O)/C(=C/c2c(NCCCOC(C)C)nc3c(C)cccn3c2=O)SC1=S | -11.8% | 4.3% | 1.0% | 7.2% | ? | ?
